Results as given in PubChem BioAssay (EPA / NIEHS).
The source made the active and inactive calls. The calls were made as follows: active = hit-call score of the fitted dose curve at least 0.9, where 1 is the maximum; inactive = score below 0.9.

assay: APR_HepG2_MitoticArrest_72hr: Apredica 72-hour HepG2 Assay for Mitotic Arrest (AID 2282918); details: high-content imaging, actives raise or lower the signal
Method in brief: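 High-content imaging of fixed human HepG2 cells after 72 h compound exposure (0.39–200 uM, duplicates, 0.5% DMSO); mitotic arrest scored from phospho-histone H3 and nuclear Hoechst staining relative to DMSO.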

outcome, inactive:
O=C1c2c(O)cccc2Cc2cccc(O)c21, CCCCCCCC(=O)OC, CCc1cc(C2=C(C(=O)O)N(c3ccccc3C(F)(F)F)S(=O)(=O)c3ccccc32)cc2c1OCO2, OCC(O)CO, S=c1[nH]c2ccccc2s1, CO[C@@H]1COCC[C@@H]1N[C@@H]1CC[C@@](C(=O)N2CCc3ncc(C(F)(F)F)cc3C2)(C(C)C)C1, CS(=O)(=O)c1ccc([C@@H](C[C@H]2CCC(=O)C2)C(=O)Nc2cnccn2)cc1Cl, Oc1ccc(O)cc1, CC(C)(O)c1ccc(CNC(=O)c2cccnc2Oc2ccc(F)cc2)cc1

AC50, active:
CCCCCCCCCC[N+](C)(C)[O-] 75 µM, CN(C)CCCN1c2ccccc2Sc2ccc(Cl)cc21 26 µM, COc1ccc(C(=O)Nc2nc3ccccc3c(NCc3ccccc3)c2C#N)cc1 108 µM, COc1ccc(OC(F)(F)F)cc1CN[C@H]1CCCN[C@H]1c1ccccc1 17.7 µM, CN(C)C(=O)NC1(c2ccccc2)CCN(CC[C@@]2(c3ccc(F)c(F)c3)CN(C(=O)c3ccccc3)CCO2)CC1 86 µM, CN(C)C(=O)NC1(c2ccccc2)CCN(CCC[C@]2(c3ccc(Cl)c(Cl)c3)CCCN(C(=O)c3ccccc3)C2)CC1 9.82 µM, NCCOCCOCCN 15.8 µM, CCc1nc(N)nc(N)c1-c1ccc(Cl)cc1 110 µM, Nc1nc(Cl)nc2c1ncn2[C@H]1C[C@H](O)[C@@H](CO)O1 0.089 µM
